CD40 NFkB inh – CD40 pathway inhibition in BL2 cells | BL2 NF-kB luciferase reporter, CD40L-induced, 4 h | inhibition, % at 10 µM | 83,000 compounds, 0.94% hits | AID 1053188;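 active = mean inhibition of at least 50% with a set share of replicates also reaching that level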;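 also: 0% = neutral control wells and 100% = IKK inhibitor VII at 50 µM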
* marks the source's active call; other numbers are inactive results; + = active, no number; [ ] = another dose, or the depositor's remark. The entries come from a sample that favours hits as a whole.

SMILES	CD40 NFkB inh
COCC(=O)N1CC2(CCN(Cc3ccccc3)CC2)c2c([nH]c3cc(OC)ccc23)[C@@H]1CO	-9.9[25 µM]
COCC(=O)N1CC2(CCN(C(=O)c3cccnc3)CC2)c2c([nH]c3cc(OC)ccc23)[C@H]1CO	-12.8[25 µM]
COc1cc2c(cc1OC)C(=O)N(C)CC2	-3.0
CSc1nsc(SC)c1C(=O)O	3.9
CCOC(=O)N=S(N)(=O)c1ccccc1 (stereo not drawn)	4.4
CCSC1=NC(C)(C)C=C(C)N1	7.0
c1ccc2c(Nc3nc(-c4ccncc4)nc4ccccc34)cccc2c1	17.9
C[C@@H]1CN([C@H](C)CO)C(=O)Cc2cc(NC(=O)Cc3ccccc3)ccc2O[C@@H]1CN(C)S(C)(=O)=O	13.6
O=C(N/N=C/C1CCCCC1)c1ccccn1	-41.5
O=C(CCCN1C(=O)c2cccc3cccc(c23)C1=O)OCC(=O)N1CCCCC1	-2.7
COc1cccc(CC(=O)n2nc(N)c3cc4ccc(OC)cc4nc32)c1	3.9
CO[C@@H]1CN(C)C(=O)c2cc(NC(=O)c3ccc(Oc4ccccc4)cc3)ccc2OC[C@@H](C)NC[C@H]1C	0.8[25 µM]
C/C=C/c1ccccc1[C@@H]1[C@@H](CO)N(C(C)=O)[C@H]1C#N	-0.9[25 µM]
O=C(NCC[C@H]1CC[C@H](NC(=O)C2CCCC2)[C@@H](CO)O1)Nc1ccc(Cl)cc1	-22.8
O=C(O)C[C@H]1C=C[C@H](NC(=O)Nc2cc(F)ccc2F)[C@@H](CO)O1	8.4[25 µM]
N#CCSc1nc2ccccc2o1	10.7
CO[C@H](CN(C)Cc1cc(F)ccc1F)[C@H](C)CN([C@H](C)CO)S(=O)(=O)c1ccc(C)cc1	4.5[25 µM]
O=C(C[C@H]1C[C@@H]2c3cc(NC(=O)C4CCOCC4)ccc3O[C@@H]2[C@H](CO)O1)NCc1ccc(Oc2ccccc2)cc1	-6.1[25 µM]
CN1C(=O)c2cc(NC(=O)C3CCC3)ccc2OC[C@H]2O[C@H](CC(=O)NCCc3ccncc3)CC[C@@H]21	2.8
CCN(CC)c1c([N+](=O)[O-])ncn1C	4.5
N#C[C@@H]1[C@@H](c2ccc(C#Cc3ccccc3F)cc2)[C@@H](CO)N1C(=O)C1CC1	0.4
C[C@@H]1CN([C@@H](C)CO)C(=O)c2cc(N(C)C)ccc2O[C@@H](C)CCCCO[C@@H]1CN(C)Cc1ccc(C(=O)O)cc1	-4.8[25 µM]
COc1ccc(S(=O)(=O)Nc2ccc3c(c2)C(=O)N([C@@H](C)CO)C[C@@H](C)[C@H](CN(C)Cc2ccc(C(F)(F)F)cc2)OCCCC[C@H](C)O3)cc1	28.0[25 µM]
N#C[C@@H]1[C@@H](c2ccccc2-c2ccccc2)[C@@H](CO)N1C(=O)NC1CCCC1	53.3*[25 µM]
N#C[C@@H]1[C@H](c2ccccc2-c2cccc(F)c2)[C@H](CO)N1C(=O)NC1CCCCC1	13.8[25 µM]
SMILES	CD40 NFkB inh
COc1ccc(Sc2nnc(-c3ccccc3)cc2C#N)cc1	1.3
CN1C(=O)c2cc(NC(=O)C3CC3)ccc2OC[C@H]2O[C@@H](CC(=O)NCc3ccccc3F)CC[C@@H]21	2.3
O=C(Nc1cccc(F)c1)N1C[C@@H]2N[C@H](C1)C2c1ccc(-c2ccccc2F)cc1 (stereo partly drawn)	-1.3
CCCn1c(C)cc(C(=O)CN2C(=O)c3ccccc3S2(=O)=O)c1C	52.6*
CC(C)NC(=O)N1[C@H](CO)[C@@H]2c3ccccc3N(C(=O)C3CCCCC3)C[C@@H]21	0.6
O=C(Nc1nnc(C2CCCCC2)s1)C1CC(=O)N(c2ccccc2)C1 (stereo not drawn)	13.1
c1ccc(-c2ccc(-c3ccccn3)nn2)nc1	52.1*
C[C@@H]1CN([C@H](C)CO)C(=O)c2cccc(NS(=O)(=O)c3ccc(Cl)cc3)c2O[C@@H]1CN(C)Cc1ccc(C(=O)Nc2ccccc2N)cc1	+[25 µM]
COc1ccc(S(=O)(=O)Nc2ccc3c(c2)C(=O)N([C@@H](C)CO)C[C@@H](C)[C@@H](CN(C)Cc2ccc(C(F)(F)F)cc2)OCCCC[C@H](C)O3)cc1	73.4*[25 µM]
O=C(NCC1CC1)[C@@H]1[C@@H](CO)[C@@H]2Cn3c(ccc(-c4ccccc4F)c3=O)[C@H]1N2Cc1cncnc1	-4.7[25 µM]
COCC#Cc1ccc([C@H]2[C@H](CO)N3C(=O)CN(C(=O)C4CCCCC4)C[C@@H]23)cc1	1.2[25 µM]
O=C1C[C@@H](c2ccccc2)C(=O)N[C@H](c2ccccc2)C/C=C\C[C@H](c2ccccc2)N1	4.8[25 µM]
COc1ccc(NC(=O)COC(=O)Cc2c[nH]c3ccccc23)cc1Cl	-3.1
COc1ccccc1C(=O)N1C[C@@H]2[C@H](c3ccccc31)[C@H](CO)N2C(=O)Cc1ccccc1	6.5[25 µM]
COc1ccc(C=C(C(C)=O)C(=O)c2ccccc2)cc1	2.9
COCC(=O)N1[C@H](C#N)[C@H](c2ccc(C#Cc3ccccc3F)cc2)[C@@H]1CO	-40.3[25 µM]
Cc1c(C(=O)N2CCCC(C(F)(F)F)C2)oc2ccccc12 (stereo not drawn)	-21.6
N=c1cc(C2(O)CCCCC2)n2c(nc3ccccc32)s1	65.8*
O=C([C@@H]1N[C@@H]2c3ccc(C4=CCCCC4)c(=O)n3C[C@@H]2[C@H]1CO)N1CCc2ccccc2C1	31.9[25 µM]
O=C(C[C@@H]1CC[C@H]2[C@@H](COC[C@@H](O)CN2Cc2cc(F)ccc2F)O1)NCc1ccc(Oc2ccccc2)cc1	50.8*[25 µM]
C[C@@H]1CN([C@@H](C)CO)C(=O)Cc2cc(NC(=O)Cc3cn(C)c4ccccc34)ccc2O[C@H]1CN(C)Cc1ccc(C(F)(F)F)cc1	66.0*[25 µM]
O=C(C1CCC1)N1CC(=O)N2[C@H](CO)[C@H](c3ccc(C#CCc4ccccc4)cc3)[C@H]2C1	70.6*
C[C@@H]1CNC(=O)[C@H](Cc2ccc(C(F)(F)F)cc2)CCn2nncc2COC1	5.8[25 µM]
COc1cn(-c2ccccc2)nc1C(=O)Nc1ccccc1	-76.3
Oc1ccc(Cc2ccccc2)c2cccnc12	82.5*
CCN(CC)c1ccc(C(NC(=O)C(C)C)c2ccc3cccnc3c2O)cc1 (stereo not drawn)	75.4*
